The supplement of paper PMC11732987, “Enantioselective OTUD7B fragment discovery through chemoproteomics screening and high-throughput optimisation” (Communications Chemistry, 2025)

Experiments:
Assay in all cases: log2 ratio of Biotin-Ahx-Ub-VS probe labelling (fragment/DMSO); higher = less target engagement (more negative = stronger competition), active = hit call of the paper (q ≤ 0.05, log2 ratio ≤ -1)
Conditions in all cases: compound concentration: 200 uM; treatment time: 3 h
USP19 = biological target: T1, USP19 (UniProt O94966)
T1 sequence (whole entry): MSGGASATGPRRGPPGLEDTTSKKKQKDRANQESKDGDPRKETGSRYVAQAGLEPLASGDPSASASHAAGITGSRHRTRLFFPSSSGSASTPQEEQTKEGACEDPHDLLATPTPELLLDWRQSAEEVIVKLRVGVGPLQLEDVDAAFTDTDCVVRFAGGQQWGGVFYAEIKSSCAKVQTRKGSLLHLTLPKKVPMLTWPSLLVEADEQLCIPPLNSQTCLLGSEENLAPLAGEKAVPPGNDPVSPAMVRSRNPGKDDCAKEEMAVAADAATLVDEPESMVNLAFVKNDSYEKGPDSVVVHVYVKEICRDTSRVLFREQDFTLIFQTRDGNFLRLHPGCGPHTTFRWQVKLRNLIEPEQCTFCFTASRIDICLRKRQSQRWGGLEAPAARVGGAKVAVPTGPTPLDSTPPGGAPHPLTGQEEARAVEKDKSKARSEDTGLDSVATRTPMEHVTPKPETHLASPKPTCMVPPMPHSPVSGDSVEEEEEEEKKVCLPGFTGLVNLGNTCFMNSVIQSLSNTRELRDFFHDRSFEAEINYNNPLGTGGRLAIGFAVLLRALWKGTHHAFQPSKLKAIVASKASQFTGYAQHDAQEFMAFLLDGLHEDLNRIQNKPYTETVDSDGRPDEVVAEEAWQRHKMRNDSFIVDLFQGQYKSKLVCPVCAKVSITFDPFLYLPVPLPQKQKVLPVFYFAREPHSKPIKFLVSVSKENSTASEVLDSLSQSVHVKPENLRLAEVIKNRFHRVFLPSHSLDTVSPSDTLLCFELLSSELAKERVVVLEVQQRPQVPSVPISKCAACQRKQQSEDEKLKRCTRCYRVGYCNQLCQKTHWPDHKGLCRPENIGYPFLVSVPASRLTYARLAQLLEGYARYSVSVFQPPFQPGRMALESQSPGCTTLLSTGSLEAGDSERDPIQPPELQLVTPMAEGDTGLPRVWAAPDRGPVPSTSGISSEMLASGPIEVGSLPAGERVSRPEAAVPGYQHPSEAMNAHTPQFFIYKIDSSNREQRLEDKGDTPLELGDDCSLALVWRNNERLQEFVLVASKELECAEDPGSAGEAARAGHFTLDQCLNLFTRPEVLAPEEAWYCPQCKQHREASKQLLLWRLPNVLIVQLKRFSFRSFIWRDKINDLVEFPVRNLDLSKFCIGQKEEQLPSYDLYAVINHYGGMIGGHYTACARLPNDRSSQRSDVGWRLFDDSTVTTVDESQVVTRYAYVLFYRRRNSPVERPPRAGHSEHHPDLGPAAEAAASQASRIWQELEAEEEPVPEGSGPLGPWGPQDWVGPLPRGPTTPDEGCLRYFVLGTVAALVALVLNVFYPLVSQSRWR
In short: (§1)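 Each value is an average log2 ratio of fragment to vehicle, tested by unpaired t-test. The underlying Spectronaut label-free quantities were global-median-normalised, and only proteins with ≥2 unique peptides were included. Triplicate HEK293T lysate samples (495 µg) were exposed to fragment at 200 µM or vehicle for 3 h, then to Biotin-Ahx-Ub-VS at 0.5 µM final for 1 h, before NeutrAvidin enrichment of labelled DUBs, LysC and trypsin digestion, and diaPASEF LC-MS/MS.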

USP24 = USP24 (UniProt Q9UPU5)
In short: as §1

USP25 = biological target: T2, USP25 (UniProt Q9UHP3)
T2 sequence (whole entry): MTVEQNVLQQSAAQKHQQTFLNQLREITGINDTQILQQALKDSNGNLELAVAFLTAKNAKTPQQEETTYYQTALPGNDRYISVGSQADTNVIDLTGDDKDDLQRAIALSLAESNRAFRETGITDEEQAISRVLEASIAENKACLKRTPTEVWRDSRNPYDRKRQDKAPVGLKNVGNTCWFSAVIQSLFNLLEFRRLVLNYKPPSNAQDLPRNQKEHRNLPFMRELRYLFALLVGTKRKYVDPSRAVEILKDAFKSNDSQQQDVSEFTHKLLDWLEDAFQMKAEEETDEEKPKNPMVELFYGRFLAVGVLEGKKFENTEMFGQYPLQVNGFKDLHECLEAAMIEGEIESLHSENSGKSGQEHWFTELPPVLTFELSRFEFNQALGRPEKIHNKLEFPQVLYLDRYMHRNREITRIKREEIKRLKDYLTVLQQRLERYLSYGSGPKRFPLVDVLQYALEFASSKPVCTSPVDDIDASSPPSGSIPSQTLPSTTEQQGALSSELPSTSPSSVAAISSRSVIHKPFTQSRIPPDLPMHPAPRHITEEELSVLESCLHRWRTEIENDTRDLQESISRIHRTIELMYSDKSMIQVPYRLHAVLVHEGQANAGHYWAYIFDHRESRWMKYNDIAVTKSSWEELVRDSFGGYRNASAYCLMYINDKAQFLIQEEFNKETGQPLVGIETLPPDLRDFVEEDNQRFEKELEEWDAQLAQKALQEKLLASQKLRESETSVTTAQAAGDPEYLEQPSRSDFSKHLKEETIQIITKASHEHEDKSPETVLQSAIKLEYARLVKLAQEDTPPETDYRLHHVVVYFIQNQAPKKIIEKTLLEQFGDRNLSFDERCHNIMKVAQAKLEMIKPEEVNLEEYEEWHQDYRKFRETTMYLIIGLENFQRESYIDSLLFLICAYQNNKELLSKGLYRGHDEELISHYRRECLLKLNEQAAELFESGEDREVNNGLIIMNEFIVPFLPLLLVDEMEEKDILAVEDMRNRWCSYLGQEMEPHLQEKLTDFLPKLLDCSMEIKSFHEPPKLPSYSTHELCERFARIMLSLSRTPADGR
In short: as §1

USP28 = biological target: T3, USP28 (UniProt Q96RU2)
T3 sequence (whole entry): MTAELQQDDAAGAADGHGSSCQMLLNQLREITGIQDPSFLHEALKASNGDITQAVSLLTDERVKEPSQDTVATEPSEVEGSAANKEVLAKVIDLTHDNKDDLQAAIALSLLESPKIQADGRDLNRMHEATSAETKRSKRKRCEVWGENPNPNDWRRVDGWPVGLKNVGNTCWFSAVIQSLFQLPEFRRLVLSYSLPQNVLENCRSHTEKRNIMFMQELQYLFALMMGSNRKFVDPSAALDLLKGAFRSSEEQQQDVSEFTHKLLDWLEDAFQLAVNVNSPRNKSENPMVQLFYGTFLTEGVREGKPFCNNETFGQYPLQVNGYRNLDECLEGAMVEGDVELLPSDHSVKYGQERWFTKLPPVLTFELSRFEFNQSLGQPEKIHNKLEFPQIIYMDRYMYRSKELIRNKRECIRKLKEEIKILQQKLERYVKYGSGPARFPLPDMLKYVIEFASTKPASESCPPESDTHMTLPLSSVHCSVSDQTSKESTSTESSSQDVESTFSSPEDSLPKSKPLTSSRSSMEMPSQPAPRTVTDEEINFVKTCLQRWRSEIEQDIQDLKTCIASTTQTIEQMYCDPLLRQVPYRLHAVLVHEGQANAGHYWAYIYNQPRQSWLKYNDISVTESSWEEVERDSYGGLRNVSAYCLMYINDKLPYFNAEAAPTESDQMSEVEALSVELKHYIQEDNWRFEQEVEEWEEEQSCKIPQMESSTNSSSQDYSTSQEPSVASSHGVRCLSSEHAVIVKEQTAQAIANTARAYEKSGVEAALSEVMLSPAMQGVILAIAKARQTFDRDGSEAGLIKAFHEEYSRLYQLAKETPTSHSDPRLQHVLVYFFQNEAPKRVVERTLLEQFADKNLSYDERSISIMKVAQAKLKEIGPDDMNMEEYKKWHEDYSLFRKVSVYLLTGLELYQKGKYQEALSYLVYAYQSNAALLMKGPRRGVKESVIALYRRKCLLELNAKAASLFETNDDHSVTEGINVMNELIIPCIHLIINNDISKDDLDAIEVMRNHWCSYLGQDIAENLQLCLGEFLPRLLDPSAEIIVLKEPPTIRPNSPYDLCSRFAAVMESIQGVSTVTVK
In short: as §1

Measured: log2 ratio of Biotin-Ahx-Ub-VS probe labelling

USP24, sequence (Q9UPU5 whole entry): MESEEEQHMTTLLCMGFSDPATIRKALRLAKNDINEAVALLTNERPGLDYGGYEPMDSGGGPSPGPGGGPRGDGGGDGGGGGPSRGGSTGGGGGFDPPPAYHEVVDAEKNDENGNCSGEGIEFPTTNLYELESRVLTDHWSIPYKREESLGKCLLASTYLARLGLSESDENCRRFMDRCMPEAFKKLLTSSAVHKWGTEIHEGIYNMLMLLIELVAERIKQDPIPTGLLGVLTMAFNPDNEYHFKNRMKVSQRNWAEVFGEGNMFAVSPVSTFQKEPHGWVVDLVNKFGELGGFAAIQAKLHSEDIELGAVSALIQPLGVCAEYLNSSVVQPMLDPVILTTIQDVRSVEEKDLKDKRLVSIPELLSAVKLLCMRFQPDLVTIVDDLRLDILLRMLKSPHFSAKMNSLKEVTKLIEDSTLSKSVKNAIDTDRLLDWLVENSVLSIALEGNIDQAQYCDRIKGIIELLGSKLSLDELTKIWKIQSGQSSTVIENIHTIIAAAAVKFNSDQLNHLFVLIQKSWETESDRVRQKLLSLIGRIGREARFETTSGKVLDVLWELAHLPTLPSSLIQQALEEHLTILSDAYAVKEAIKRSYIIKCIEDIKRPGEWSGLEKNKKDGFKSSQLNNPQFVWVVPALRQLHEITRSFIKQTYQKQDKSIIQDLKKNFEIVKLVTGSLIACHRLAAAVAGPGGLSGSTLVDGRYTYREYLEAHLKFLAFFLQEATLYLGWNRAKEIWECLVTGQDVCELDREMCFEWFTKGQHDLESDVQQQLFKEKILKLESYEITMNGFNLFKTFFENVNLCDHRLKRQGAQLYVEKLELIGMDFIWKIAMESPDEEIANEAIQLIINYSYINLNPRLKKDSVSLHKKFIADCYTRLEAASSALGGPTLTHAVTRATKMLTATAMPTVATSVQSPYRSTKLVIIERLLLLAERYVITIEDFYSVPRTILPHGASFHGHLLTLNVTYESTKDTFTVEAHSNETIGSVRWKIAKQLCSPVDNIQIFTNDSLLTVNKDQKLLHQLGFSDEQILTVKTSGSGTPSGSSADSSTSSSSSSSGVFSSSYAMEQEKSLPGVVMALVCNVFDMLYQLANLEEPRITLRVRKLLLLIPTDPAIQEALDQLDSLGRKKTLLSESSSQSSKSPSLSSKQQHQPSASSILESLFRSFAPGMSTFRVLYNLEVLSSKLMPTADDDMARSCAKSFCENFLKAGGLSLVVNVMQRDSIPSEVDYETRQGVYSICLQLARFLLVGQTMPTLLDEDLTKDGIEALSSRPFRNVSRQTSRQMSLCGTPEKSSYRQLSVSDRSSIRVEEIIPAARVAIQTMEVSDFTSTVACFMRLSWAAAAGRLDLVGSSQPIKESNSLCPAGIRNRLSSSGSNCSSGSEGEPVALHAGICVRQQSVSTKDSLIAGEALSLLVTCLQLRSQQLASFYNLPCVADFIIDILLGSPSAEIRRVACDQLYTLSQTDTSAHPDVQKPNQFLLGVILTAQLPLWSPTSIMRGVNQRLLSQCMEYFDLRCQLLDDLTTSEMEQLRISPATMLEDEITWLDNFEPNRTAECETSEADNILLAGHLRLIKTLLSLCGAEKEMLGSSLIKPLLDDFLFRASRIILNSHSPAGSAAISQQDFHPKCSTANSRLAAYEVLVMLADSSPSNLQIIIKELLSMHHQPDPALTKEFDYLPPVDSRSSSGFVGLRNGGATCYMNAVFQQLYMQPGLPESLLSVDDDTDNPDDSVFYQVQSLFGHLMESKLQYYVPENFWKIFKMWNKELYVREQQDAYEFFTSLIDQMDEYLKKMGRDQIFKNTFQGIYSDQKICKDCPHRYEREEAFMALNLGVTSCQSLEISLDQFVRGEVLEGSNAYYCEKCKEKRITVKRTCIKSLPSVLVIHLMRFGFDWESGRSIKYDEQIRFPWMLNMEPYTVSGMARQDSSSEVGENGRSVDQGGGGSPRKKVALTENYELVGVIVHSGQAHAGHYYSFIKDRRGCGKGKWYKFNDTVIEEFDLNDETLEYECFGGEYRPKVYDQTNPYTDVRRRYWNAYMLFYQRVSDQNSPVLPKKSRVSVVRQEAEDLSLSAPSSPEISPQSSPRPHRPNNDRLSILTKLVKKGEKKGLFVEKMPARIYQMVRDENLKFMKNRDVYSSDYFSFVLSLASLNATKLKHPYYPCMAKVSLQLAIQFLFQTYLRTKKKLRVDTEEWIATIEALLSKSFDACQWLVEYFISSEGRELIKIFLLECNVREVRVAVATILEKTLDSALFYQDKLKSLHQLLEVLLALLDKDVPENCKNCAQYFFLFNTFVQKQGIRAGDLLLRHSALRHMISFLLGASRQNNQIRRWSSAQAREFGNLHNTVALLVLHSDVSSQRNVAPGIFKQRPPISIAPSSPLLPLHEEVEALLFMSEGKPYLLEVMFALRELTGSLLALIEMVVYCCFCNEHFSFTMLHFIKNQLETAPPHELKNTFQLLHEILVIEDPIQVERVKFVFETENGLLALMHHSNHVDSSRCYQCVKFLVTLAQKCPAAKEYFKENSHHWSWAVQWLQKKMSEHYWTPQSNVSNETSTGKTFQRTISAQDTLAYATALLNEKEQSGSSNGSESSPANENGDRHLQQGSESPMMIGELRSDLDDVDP

NC(=O)C1CCCCN1C(=O)CCl (centres undefined)
inactive: USP19 -0.231 | USP24 -0.241 | USP25 -0.267 | USP28 -0.652
